# Compounds without any hit were thinned out: in the full panel of roughly 83,000, 20% have a hit.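 96-well plates, one dose, 48 hours. Percent growth reported; active if below 10.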 Active and inactive are the calls of the source.
# Test system: SF-268 CNS
# Test: NCI-60 one-dose screen, 48 h (100 = growth as untreated, 0 = no growth, -100 = all killed)
# Settings: 10 µM unless noted
row,Structure (SMILES),growth
1,COc1cc2cc(Oc3ccc(NC(=O)Nc4ccc(Cl)c(C(F)(F)F)c4)cc3)c(C)nc2cc1OCCN1CCCCC1,3.42% (active)
2,CN1CCN(c2ccc3nc(-c4ccc5nc(-c6ccc(C(F)(F)F)cc6)[nH]c5c4)[nH]c3c2)CC1,70.8% (inactive)
3,Cc1c(C(=O)Nc2nc(-c3ccccc3)cs2)nnn1-c1ccccc1Br,61.5% [50 µM] (inactive)
4,Clc1ccc(Nc2nc(Nc3ccccc3)nc(Nc3ccc(-c4cc(-c5ccc(Cl)cc5)on4)cc3)n2)cc1,61.7% (inactive)
5,C=C1CC[C@@H]2[C@@](C)(CCC[C@]2(C)C(=O)O)[C@@H]1CC[C@H](CO)CCO,99.8% (inactive)
6,COC(=O)CCC(=O)c1ccccc1,107% (inactive)
7,COc1ncnc2c1ncn2C/C(Br)=C(\Br)CCl,11.6% (inactive)
8,CN1CCC(OC2c3ccccc3CCc3ccccc32)CC1,89.5% (inactive)
9,O=[N+]([O-])c1ccc(C=C2C(Cl)=C(Cl)C(Cl)=C2Cl)cc1,55.1% (inactive)
10,COc1ccc(OC)c(/C=C2\Oc3cc(O)ccc3C2=O)c1,87.3% (inactive)
11,COC(=O)[C@@]12CC[C@@H](C)[C@]3(C[C@@H](c4ccoc4)OC3=O)[C@H]1CC[C@@H]1O[C@@]12C,95% (inactive)
12,COc1ccc(-c2nc3sc(C)cn3c2/C=C/C(=O)c2cc(OC)c(OC)c(OC)c2)cc1,73.4% (inactive)
13,C=CC(=O)N1CC2(CC(n3nc(-c4ccc(Oc5ccccc5)cc4)c4c(N)ncnc43)C2)C1,10.9% (inactive)
14,Cc1cc(=O)c2c(C)ccc(C)c2[nH]1,96.8% (inactive)
15,O=C1CN2CCC1C/C2=C\c1ccnc2c(Cl)cccc12 (stereo not drawn),101% (inactive)
16,O=C1c2ccccc2-c2nnc(-c3ccc(Br)cc3)cc21,59.3% (inactive)
17,COc1ccc(-c2nn(-c3ccc(NC(=O)c4ccc(Cl)c(Cl)c4)cc3)cc2-c2ccncc2)cc1Cl,49.2% (inactive)
18,O=c1oc2ccccc2cc1-c1csc(N=Nc2c(O)[nH]c3ccc(Cl)cc23)n1,98.4% (inactive)
19,COc1cc2nc(N3CCC[C@H](NC4=CC(=O)c5ccccc5C4=O)C3)nc(N)c2cc1OC,-52.3% (active)

row,Structure (SMILES),growth
1,O=C1C(N2CCOCC2)=Cc2cccc3cccc1c23,93.8% (inactive)
2,CCOC(=O)c1c(-c2cc(OC)c(OC)c(OC)c2)csc1N,94.5% (inactive)
3,N#Cc1c(-c2cccc(F)c2)cc(-c2ccc(Br)s2)[nH]c1=O,83.1% (inactive)
4,COc1ccc(NC(=O)c2ccc3c(c2)nc(-c2ccc(Cl)cc2)n3-c2cc(C(C)(C)C)[nH]n2)cc1,76.2% (inactive)
5,Oc1cccc(Nc2nc(-c3ccccn3)cs2)c1,110% (inactive)
6,O=S(=O)(/N=C1C=C/C(=N\S(=O)(=O)c2ccccc2)c2ccccc2\1)c1ccccc1,104% (inactive)
7,O=C(COc1cccc(/C=C2\COc3ccccc3C2=O)c1)c1ccccc1,88.7% (inactive)
8,Cc1ccc(S(=O)(=O)N2CCc3ccc(O)c4c3C2Cc2cc(Cl)ccc2-4)cc1 (stereo not drawn),61.9% (inactive)
9,COc1ccc(OC)c(C2C(C#N)=C(N)Oc3cc(O)ccc32)c1 (stereo not drawn),98.2% (inactive)
10,CC(=O)N(CC(O)CO)c1c(I)c(C(=O)NCCO)c(I)c(C(=O)NCC(O)CO)c1I (stereo not drawn),105% (inactive)
11,N#CC1=C(N)Oc2cc(N)ccc2C1c1ccc(F)cc1 (stereo not drawn),81.9% (inactive)
12,CCN(CC)CCCNc1ccc(C)c2sc3ccccc3c(=O)c12,48.1% (inactive)
13,COc1ccc(/C=C2\Oc3cc(C)c(Cl)cc3C2=O)cc1OC,102% (inactive)
14,Cc1nc2ccc(Cl)cc2n1C,103% (inactive)
15,COc1ccc(/C=N/NC(=O)c2cnn(CC(O)Cc3ccccc3)c2N)cc1OC1CCCC1 (stereo not drawn),98.3% (inactive)
16,COc1ccc(-c2csc3c2-n2cccc2C3=O)cc1O,13% (inactive)
17,COc1cc(C(F)(F)F)ccc1-c1cc(-c2ccc(F)cc2)n[nH]1,101% (inactive)
18,C[C@@H](Oc1cc(-c2cnn(C3CC4(CCNCC4)C3)c2)cnc1N)c1c(F)ccc(Cl)c1Cl,-24.5% (active)
19,CC(C)NCC(O)COc1ccc(CCOCC2CC2)cc1 (stereo not drawn),108% (inactive)
